From PubChem
TDP1 cell CPT – growth inhibition of DT40 Tdp1-/-;hTDP1 cells with camptothecin (screen for TDP1 inhibitors) | Potency, µM (series often up to 46.2 µM), for inactives: top-dose activity change, negative = growth inhibition, hits mostly inhibitors | AID 686979 | actives 12% (n = 420,000) | chicken DT40 Tdp1-/-;hTDP1 cells + 20 nM CPT, ATP luminescence, 48 h; further: potency means the concentration at half of the fitted maximal effect; nearly all actives have a fitted effect of over 55% in size
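Cell growth measured by CellTiter-Glo luminescence after a minimum 48 h, 37 C compound exposure with 20 nM CPT in Tdp1-knockout DT40 cells stably expressing hTDP1, seeded 400/well; qHTS titration format.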
HT1080-NT tox – kills 2HG-producing HT-1080-NT fibrosarcoma cells | HT-1080-NT fibrosarcoma viability, CellTiter-Glo ATP luminescence, 48 h | Potency, µM (doses to about 46.1 µM), without a hit: at the highest dose activity, negative = less viability, hits mostly cytotoxic | actives 1.6% (n = 360,000);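 further: NT is the 2HG producing partner of a matched IDH1 knockdown line; potency means the concentration at half of the fitted maximal effect; 0% = DMSO-treated cells and -100% = media-only wells without cells; nearly all actives have a fitted effect of over 55% in size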
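Luminescent CellTiter-Glo readout after 48 hours of compound exposure at 37 degrees C defined viability of HT-1080-NT cells. Activity was normalized to DMSO wells and cell-free media wells; concentration-response curves were fitted and assigned curve classes.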
IL-1B inflam inh – inhibitors of inflammasome signaling (IL-1 beta secretion); THP-1 LPS/ATP IL-1B secretion, AlphaLISA, 16 h; hits give low values; activity change, % at 57.5 µM; actives 4.7% (n = 360,000); AID 743279; in the data active means activity change below about -50%; inconclusive means mostly about -30% to -49%
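THP-1 cells pretreated 1 hr with compounds (up to 57.5 uM final), then stimulated with LPS (250 ng/mL final) plus ATP (1.25 mM final); secreted IL-1B measured by AlphaLISA after 16 hr, decreased signal indicating inhibition.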
HT1080 IDH1KD tx – kills HT-1080 cells with IDH1 knockdown | HT-1080 IDH1 knockdown viability, ATP luminescence, 48 h | Potency, µM (highest dose often 46.1 µM), without a hit: at the top dose activity, negative = toxicity, hits mostly cytotoxic | actives 2% (n = 360,000) | AID 686971;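 further: potency means the concentration at half of the fitted maximal effect; 0% = DMSO wells and -100% = cell-free medium wells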
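% activity derives from luminescence (CellTiter-Glo), normalised to DMSO and no-cell wells. HT-1080-IDH1KD cells, 750/well, had 48 h compound exposure at 37 °C.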
TDP1 cell noCPT – qHTS for Inhibitors of human tyrosyl-DNA phosphodiesterase 1 (TDP1): qHTS in cells in absence of CPT. DT40 Tdp1-/- hTDP1 cells, no CPT, ATP luminescence, 48 h. Potency, µM (titrated, usually from 46.2 µM), without a hit: at the top dose activity change, negative = growth inhibition, most hits filed as inhibitors. actives 15% (n = 420,000); further: potency means the concentration at half of the fitted maximal effect; nearly all actives have a fitted effect of over 55% in size
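Cells were dispensed at 400 per well, compounds added by pin tool, plates incubated ≥48 hr at 37 °C, then CellTiter-Glo added for 30 min at room temperature before luminescence reading. Line: DT40 Tdp1-/- complemented with hTDP1; camptothecin omitted.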
uPA generation – blocks generation of uPA at the cell surface; actives 0.31% (n = 330,000); Potency, µM (doses to about 38.3 µM), without a hit: at the highest dose activity change, negative = inhibition, most hits filed as inhibitors; cell surface uPA generation assay, qHTS; AID 540303; active means well fitted inhibition curve with a large enough effect; inconclusive means small, poorly fitted or top-dose-only effect; inactive means no such curve, though single readings can be large or run the other way; tested in mouse RAW 264.7 cells; further: potency means the concentration at half of the fitted maximal effect; nearly all actives have a fitted effect of over 55% in size
* hit, by the source's call; [ ] = dose if it differs, or a comment. The list is not random: actives were taken first. Their share in the collection is about 19%. Unless noted, the call rests on the fitted dose curve; in most records, active means well fitted curve in the direction sought with a large enough effect; inconclusive means small, poorly fitted or top-dose-only effect, or another doubt; inactive means no such curve, though single readings can be large; an effect the other way counts as inactive or inconclusive. Unless noted, on the % scale 0 is the no-effect control and ±100 the full control effect.

COc1ccc(NS(=O)(=O)c2ccc3c(c2)n(C)c(=O)n3C)cc1 was read as TDP1 cell CPT -29.3%, HT1080-NT tox -4.9%, IL-1B inflam inh -70.4*, HT1080 IDH1KD tx 0.0%, TDP1 cell noCPT -8.5% and uPA generation -0.7%.
For COc1ccc(S(=O)(=O)N2CCC(O)(c3ccc(Cl)cc3)CC2)cc1 the results were TDP1 cell CPT -16.6%, HT1080-NT tox -15.4%, IL-1B inflam inh inconclusive, HT1080 IDH1KD tx inconclusive, TDP1 cell noCPT -28.3% and uPA generation 3.6%.
O=C(c1ccco1)N1CCN(c2nc3c(Cl)cccc3s2)CC1 was read as TDP1 cell CPT -28.3% and TDP1 cell noCPT -29.2%.
CCC(=O)N1c2ccccc2CC1C(=O)NCc1cccc(OC)c1OC (configuration not stated) was read as TDP1 cell CPT inconclusive and TDP1 cell noCPT -15.8%.
`CCOc1ccc(Nc2cc(=O)oc3ccccc23)cc1` gave TDP1 cell CPT 10.3µM*, HT1080-NT tox -26.2%, IL-1B inflam inh -24.1, HT1080 IDH1KD tx -24.3%, TDP1 cell noCPT 18.4µM* and uPA generation inconclusive.
`CC(C)(C)N(Cc1ccccc1)C(=O)COC(=O)CSc1ccc([N+](=O)[O-])cc1` gave TDP1 cell CPT inconclusive, HT1080-NT tox 9.0%, IL-1B inflam inh 9.7, HT1080 IDH1KD tx -3.4%, TDP1 cell noCPT inconclusive and uPA generation -1.0%.
`COc1cccc(NC(=O)Cn2c(=O)n(Cc3ccccc3)c(=O)c3c2c2cc(C)ccc2n3C)c1` gave TDP1 cell CPT inconclusive and TDP1 cell noCPT 3.66µM*.
Cc1ccc2nc(-c3ccc(C)c(NC(=O)COc4ccc(Br)cc4)c3)oc2c1 was read as TDP1 cell CPT inconclusive and TDP1 cell noCPT -12.4%.
`Cc1ccc(S(=O)(=O)Nc2ccc(N3CCN(C)CC3)nc2)cc1` gave TDP1 cell CPT -3.5%, HT1080-NT tox 0.0%, IL-1B inflam inh -64.6*, HT1080 IDH1KD tx -3.1%, TDP1 cell noCPT -11.5% and uPA generation -2.6%.
c1ccc(-c2nc(NC3CCCC3)c3ccccc3n2)cc1 was read as TDP1 cell CPT inconclusive, HT1080-NT tox -27.5%, IL-1B inflam inh -63.3*, HT1080 IDH1KD tx -12.7%, TDP1 cell noCPT -26.3% and uPA generation -4.7%.
For Nc1ccn(C2OC(COC(=O)C34CC5CC(CC(C5)C3)C4)C(O)C2O)c(=O)n1 (configuration not stated) the results were TDP1 cell CPT 0.0517µM*, HT1080-NT tox -4.7%, IL-1B inflam inh 10.9, HT1080 IDH1KD tx -18.9%, TDP1 cell noCPT 0.366µM* and uPA generation -9.1%.
`COCc1cc(=O)n2[nH]c(-c3cccc(Br)c3)cc2n1` gave TDP1 cell CPT -2.9%, HT1080-NT tox 4.1%, IL-1B inflam inh 10.7, HT1080 IDH1KD tx 1.2%[9.24 µM], TDP1 cell noCPT inconclusive and uPA generation -4.6%.
`O=C(Nc1cccc(F)c1)c1cc(S(=O)(=O)NCCC2=CCCCC2)ccc1F` gave TDP1 cell CPT inconclusive, HT1080-NT tox inconclusive, IL-1B inflam inh -61.1*, HT1080 IDH1KD tx inconclusive, TDP1 cell noCPT inconclusive and uPA generation -9.7%.
For COc1cc(-c2nc(Cn3nnc(C(=O)Nc4ccc(C)cc4C)c3C)c(C)o2)cc(OC)c1OC the results were TDP1 cell CPT inconclusive and TDP1 cell noCPT 20.6µM*.
For CC(=O)c1cc2c(cc1NC(=O)CSc1ncccn1)OCO2 the results were TDP1 cell CPT -12.2%, HT1080-NT tox -1.2%, IL-1B inflam inh -13.4, HT1080 IDH1KD tx -4.4% and TDP1 cell noCPT -22.6%.
COC(=O)CCC(C)C1CCC2C3C(OC(C)=O)CC4CC(O)CCC4(C)C3CC(O)C12C (configuration not stated) was read as TDP1 cell CPT inconclusive, HT1080-NT tox -7.8%, IL-1B inflam inh 11.6, HT1080 IDH1KD tx -7.4% and TDP1 cell noCPT 16.4µM*.
Screening Cc1cc2c(cc1S(=O)(=O)C(C)CC(=O)NC1CCC(C)CC1)OCC(=O)N2 (configuration not stated) returned TDP1 cell CPT 5.1% and TDP1 cell noCPT -0.5%.
For CCc1c(C)nc2ncnn2c1N1CCCC(C(=O)NCCc2ccc(OC)cc2)C1 (configuration not stated) the results were TDP1 cell CPT inconclusive, HT1080-NT tox 5.2%, IL-1B inflam inh -2.4, HT1080 IDH1KD tx inconclusive and TDP1 cell noCPT inconclusive.
For O=C(NCCCNc1ccc(C(F)(F)F)cc1[N+](=O)[O-])c1ccc(F)cc1 the results were TDP1 cell CPT 16.4µM*, HT1080-NT tox 2.1%, IL-1B inflam inh 0.0, HT1080 IDH1KD tx -2.4%, TDP1 cell noCPT 23.1µM* and uPA generation -0.5%.
For CCc1nc2c(OCc3ccc(C(=O)N(C)C)cc3)cccn2c1N(C=O)Cc1ccccc1 the results were TDP1 cell CPT inconclusive, HT1080-NT tox 6.0%, IL-1B inflam inh -21.3, HT1080 IDH1KD tx 0.0% and TDP1 cell noCPT -16.5%.
Screening CCc1ccc(NC(=O)CN2C(=O)C(c3ccc(F)cc3)=NC2(C)C)cc1 returned TDP1 cell CPT 5.0% and TDP1 cell noCPT -14.8%.
Screening COC(=O)CC(=O)CSc1nc2cc(C(=O)NC(C)C)ccc2c(=O)n1CCc1ccccc1 returned TDP1 cell CPT inconclusive and TDP1 cell noCPT 23.1µM*.
For COc1ncc2nc(C)c(=O)n(C)c2n1 the results were TDP1 cell CPT 16.3% and TDP1 cell noCPT -0.2%.
Screening COc1ccc(CCNC(=S)Nc2ccc(C(C)C)cc2)cc1 returned TDP1 cell CPT inconclusive, HT1080-NT tox -21.1%, IL-1B inflam inh -15.9, HT1080 IDH1KD tx -5.7%, TDP1 cell noCPT 18.4µM* and uPA generation 7.9%.
For CCCCCn1c(=O)[nH]c2cc(C(=O)NCc3ccc4c(c3)OCO4)ccc2c1=O the results were TDP1 cell CPT -8.7%, HT1080-NT tox 10.0%, IL-1B inflam inh 5.9, HT1080 IDH1KD tx 14.6%, TDP1 cell noCPT -16.1% and uPA generation 2.1%.
